Screens from PubChem BioAssay.
D2 antagonist: antagonists of human D2 dopamine receptor; HEK293 TREx D2 cells, calcium flux, dopamine EC80; inhibition, % at 10 µM; AID 485344; hit rate 2% among 340,000; P14416; in the data active = inhibition above about 30%; inactive = below that, where a call was filed
Target sequence (P14416 whole entry, looked up): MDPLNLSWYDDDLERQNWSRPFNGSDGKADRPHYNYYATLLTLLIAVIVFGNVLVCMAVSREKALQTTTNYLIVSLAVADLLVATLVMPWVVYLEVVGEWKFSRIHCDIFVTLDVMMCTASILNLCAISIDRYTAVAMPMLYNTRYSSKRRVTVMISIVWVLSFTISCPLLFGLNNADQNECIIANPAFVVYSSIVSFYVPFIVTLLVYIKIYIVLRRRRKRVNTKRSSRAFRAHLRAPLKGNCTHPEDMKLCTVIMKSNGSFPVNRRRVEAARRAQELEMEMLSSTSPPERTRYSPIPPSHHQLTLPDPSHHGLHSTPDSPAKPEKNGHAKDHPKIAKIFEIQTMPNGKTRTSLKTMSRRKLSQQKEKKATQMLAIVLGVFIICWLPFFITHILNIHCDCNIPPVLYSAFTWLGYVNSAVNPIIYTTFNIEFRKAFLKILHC
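Inhibition of EC80 dopamine-driven calcium flux, recorded kinetically, defines activity here; cells are a tetracycline-induced HEK293 T-REx line expressing force-coupled D2.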
D2 PAM-1: positive allosteric modulators of human D2 dopamine receptor; P14416; HEK293 T-REx D2, calcium flux, EC20 dopamine potentiation; potentiation, % at 10 µM; hit rate 0.34% among 340,000;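 active = potentiation over 3 SD above the plate norm, cut at about 30% in these data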
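Tetracycline-induced HEK293 T-REx cells force-coupled to calcium signalling expressed D2; compounds were pin-added after a 10 s baseline, read kinetically 180 s, then an EC20 dopamine challenge followed with a further 180 s calcium read.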
D2 PAM-2: human D2 receptor positive allosteric modulation | hit rate 0.23% among 360,000 | potentiation, % (no concentration beside the values) | P14416 | DiscoveRx D2 beta-arrestin cells, luminescence, 90 min; 100% = 57 uM dopamine signal | AID 624464; in the data active = potentiation above about 50%; inconclusive = mostly about 30% to 49%
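D2 cells co-treated with compound plus 50 nM dopamine (EC20) for 90 min at 37 deg C to detect potentiation. Beta-arrestin recruitment was read as enzyme-fragment luminescence after 1 h at ambient temperature. Full response was set by 57 uM dopamine.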
D2 ag-1: agonists of human D2 dopamine receptor. P14416. HEK293 T-REx D2 cells, calcium flux agonist mode. activation, % at 2 µM. hit rate 0.53% among 340,000. AID 485358;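 active = activation over 3 SD above normal in the single-dose calcium agonist read, cut at about 30% in these data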
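In this primary screen, compounds producing a positive calcium signal within 180 s of addition to tetracycline-induced, force-coupled HEK293 Trex D2 cells are flagged; cells are dye-loaded with a no-wash calcium kit beforehand.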
D2 ag-2: activates the human D2 dopamine receptor | AID 624465 | P14416 | hit rate 0.084% among 360,000 | DiscoveRx PathHunter D2 beta-arrestin, luminescence, 90 min; 100% = 57 uM dopamine signal | activation, % (test concentration not listed); in the data active = activation above about 40%; inconclusive = between about 15% and that limit
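Agonist mode: compounds alone added to overnight-plated D2 PathHunter cells for 90 min at 37 C, with 57 uM final dopamine (EC100) defining full response. Beta-arrestin recruitment detected by chemiluminescent reagent, read after 1 h at ambient temperature.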
Hits are given with their value; n = inactive; u = inconclusive; x = no result shown; ! = repeats disagree. An excerpt weighted towards active compounds, which were near 2.4% of everything screened.

SMILES	D2 antagonist	D2 PAM-1	D2 PAM-2	D2 ag-1	D2 ag-2
CN1CCN(/C(=N\O)c2nonc2N)CC1	n	n	n	n	n
CSc1cccc(NC(=O)c2cccc(N3CCCS3(=O)=O)c2)c1	x	n	x	n	x
COc1cc2c(cc1OC)CN(C(=O)CSc1ccc(F)cc1)CC2	61	n	n	n	n
Cc1ccc(C(=O)OC2CCOC2=O)cc1NC(=O)c1ccco1 (configuration not stated)	35	n	n	n	n
Cc1ccc2sc(NC(=O)C3CC3)nc2c1C	n	36	n	n	n
COc1cc(N)c(Cl)cc1C(=O)OCC(=O)N1CCCC1	32	n	n	n	n
S=C(NCCc1ccccc1)NC1CC2CCC(C1)N2Cc1ccccc1 (configuration not stated)	63	n	n	n	n
O=C(C1CC1)N1CCc2cc(Br)cc(S(=O)(=O)N3CCN(c4ccccc4)CC3)c21	x	n	x	n	x
Cc1cccc(Cc2c(C)nc3nc(SCC(=O)NCc4ccccc4)nn3c2C)c1	x	n	x	n	x
CC(C)CCNC(=O)C1CCC(CNS(=O)(=O)c2ccc(Cl)cc2)CC1 (configuration not stated)	34	n	n	n	n
C[C@H](NC(=O)OCc1ccccc1)c1nnc([C@H](C)NC(=O)OCc2ccccc2)o1	38.3	n	n	n	n
C=CCn1c(=NC(=O)c2ccccc2[N+](=O)[O-])sc2cc(S(C)(=O)=O)ccc21	n	n	71.1	n	u
O=C(CCCCCCN1C(=O)c2ccccc2C1=O)NC1CCCCC1	32	n	n	n	n
COc1cccc(NC(=O)CN(C)C(=O)CSc2nc(C)cc(C)n2)c1	41	n	n	n	n
O=C(O)CC(NC(=O)C1CCCCC1)c1cc([N+](=O)[O-])ccc1Cl (configuration not stated)	n	n	n	n	n
O=C1CC(NS(=O)(=O)c2ccc([N+](=O)[O-])cc2)CN1c1cccc(F)c1 (configuration not stated)	n	42	n	n	n
CC(=O)OC1CC2(C)/C(=N\O)CCC2C2CCc3cc(O)ccc3C12 (configuration not stated)	x	x	n	x	41
COc1ccccc1CNC(=O)c1ccc(N2CCCC2)c(NC(=O)NCCC(C)C)c1	x	n	x	n	x
N/C(Cc1ccc([N+](=O)[O-])cc1)=N\OC(=O)c1ccccc1F	n	n	153	n	u
COc1ccc(S(=O)(=O)NCC2CCCN(C(=O)c3ccco3)C2)cc1 (configuration not stated)	31.5	n	n	n	n
c1ccc(N2CCN(CC3CCCCC3)CC2)cc1	68.2	n	n	71.0	u
Cc1ccc(C(=O)NC(=S)N2CCN(c3ccc([N+](=O)[O-])cc3)CC2)cc1	n	n	n	n	n
COc1cccc(OCC(=O)Nc2ccc(OC)c(OC)c2)c1	n	32	n	n	n
Clc1ccc(OCCCNCc2ccccc2)c2ccccc12	41	n	n	n	n
CCOC(=O)c1ccc(NC(=O)CSC2=NC(=O)C(CC)C(=O)N2)cc1 (configuration not stated)	47	n	n	n	n
SMILES	D2 antagonist	D2 PAM-1	D2 PAM-2	D2 ag-1	D2 ag-2
O=C(Nc1ccc(NC(=O)c2cccs2)cc1)c1ccc2c(c1)OCCO2	34	n	n	n	n
CCCCN(CC)CCCNC(=O)c1ccc2c(c1)N(Cc1ccc(C)cc1)C(=O)c1ccccc1S2	x	n	x	n	x
Cc1ccc(S(=O)(=O)N2CCC(C(=O)OCC(=O)NCc3cccc(Cl)c3)CC2)cc1C	x	x	n	x	n
Cc1ccccc1N(C(=O)c1csnn1)C(C(=O)NC(C)(C)C)c1cccs1 (configuration not stated)	36	n	n	n	n
COC(=O)c1cc(S(=O)(=O)N2CCC(c3cc(OC)ccc3OC)C2)c[nH]1 (configuration not stated)	n	83	n	n	n
N=c1oc2c3c4c(cc2cc1C(=O)Nc1ccccc1)CCCN4CCC3	71	n	n	95	n
Cc1ccc(C)c(N2CCN(CCCNC(=O)CCn3c(=O)c4cccn4c4cccnc43)CC2)c1	n	n	n	n	n
COc1ccc(C)cc1NC(=O)NCCn1nnc2cc(S(=O)(=O)N(C)C)ccc21	x	n	x	n	x
CCS(=O)(=O)N1CC(=O)N(c2ccc(Cl)cc2C)C(C)(C(=O)NC2CCCCC2)C1 (configuration not stated)	x	n	x	n	x
COc1ccccc1N1CCN(Cc2c[nH]c3ccccc23)CC1	48	n	n	n	n
COc1ccc(CNC(=O)C2CCN(S(=O)(=O)c3c(C)noc3/C=C/c3ccccc3F)CC2)cc1	x	n	x	n	x
Clc1ccc(-c2nnc(SCc3nc(-c4ccccc4)no3)o2)cc1	41	n	n	n	n
Cn1c(=O)c2c(ncn2CC(=O)N2CCN(c3ccc([N+](=O)[O-])cc3)CC2)n(C)c1=O	n	n	n	n	n
CC(C)NC(=O)/C(=N\O)c1ccccc1	32	n	n	n	n
Cn1c(=O)c2sccc2n2c(CCCC(=O)NCc3ccc(F)cc3)nnc12	n	33	n	n	n
CCCCNC(=O)c1ccc2c(c1)S(=O)(=O)c1ccccc1C2=O	n	n	n	n	n
COc1ccc(N2C(N)=C(C#N)C(c3cc(CN4CCOCC4)cs3)C3=C2CCCC3=O)cc1 (configuration not stated)	x	n	x	n	x
O=C(/C=C/c1ccc2c(c1)OCO2)Nc1nc(-c2ccccc2)cs1	n	n	n	n	n
CCc1nc2ccc(C(=O)NCc3cccs3)cn2c1N(C)Cc1nccs1	x	x	n	x	n
CC1=C(C(=O)OCc2ccccc2)C(c2cccc(F)c2)NC(=O)N1 (configuration not stated)	n	n	72	n	44
Cc1sc2ncnc(N3CCCCC3)c2c1C	n	n	n	n	n
CCOC(=O)c1c(NC(=O)/C=C/c2ccc(C)cc2)sc(C(C)=O)c1C	x	n	x	n	x
CC1=C(C(=O)OCc2ccccc2)C(c2ccccc2Br)NC(=O)N1 (configuration not stated)	n	n	u	n	97
C/C(=N\NC(=O)c1ccccc1F)c1ccc(C#N)cc1	36	n	n	n	n
Cc1cc2cc(CN(Cc3ccc4c(c3)OCO4)Cc3nnnn3C3CCCC3)c(=O)[nH]c2cc1C	n	n	n	n	n
SMILES	D2 antagonist	D2 PAM-1	D2 PAM-2	D2 ag-1	D2 ag-2
CC1CN(CC(=O)c2c(N)n(Cc3ccccc3)c(=O)n(C)c2=O)CC(C)O1 (configuration not stated)	35.8	n	n	n	n
CCOc1ccccc1Nc1nnc(-c2cc3cc(OC)ccc3oc2=O)s1	x	n	x	n	x
Cc1cc(C(=O)COC(=O)/C=C/c2ccc(F)cc2)c(C)n1C	n	n	n	n	n
COc1cccc(C(=O)O[C@H]2[C@H](Cc3ccccc3)NS(=O)(=O)[C@H]3C[C@@H]4C=C[C@]23O4)c1	x	x	n	x	n
Cc1ccccc1C1N(c2nccs2)C(=O)C2CCCN21 (configuration not stated)	n	n	n	n	n
O=C(CN1C(=O)c2ccc([N+](=O)[O-])cc2C1=O)NCc1ccc(C(=O)O)cc1	n	n	51	n	n
CCN(CC)S(=O)(=O)c1ccc(OCC(=O)NC(=O)c2ccccc2OC)c([N+](=O)[O-])c1	n	n	55	n	n
